The campaign covered roughly 5,500 compounds. About 2,000 (36%) were called active. Not shown: some 18% with an inconclusive outcome. Rule as the data show it: active = normalized growth mostly below about 0.91 (no sharp cut-off); inconclusive = no clear call, values can overlap the other calls; inactive = mostly above about 0.92. The list shows a part of the results.
Assay: chemical genetic growth profiling, strain panel (AID 1159580);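 also: tested at 20 µM; growth read once vehicle control cultures reached saturation at 30 °C; 1 = growth at the plate median or of vehicle wells; lower values mean less growth of the strain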
Conditions: growth OD
[1] = S. cerevisiae deletion strains, locus YDL101C, strain DUN1, active compounds read low
[2] = S. cerevisiae deletion strains, locus YHR030C, strain SLT2, active compounds read low
[3] = S. cerevisiae deletion strains, locus YAR019C, strain CDC15, active compounds read low
[4] = S. cerevisiae deletion strains, locus YBL105C, strain PKC1, active compounds read low
[5] = S. cerevisiae deletion strains, locus YBR135W, strain CKS1, active compounds read low
[6] = S. cerevisiae deletion strains, locus YBR136W, strain MEC1, active compounds read low
[7] = S. cerevisiae deletion strains, locus YBR160W, strain CDC28, active compounds read low
[8] = S. cerevisiae deletion strains, locus YDL017W, strain CDC7, active compounds read low
[9] = S. cerevisiae deletion strains, locus YDL028C, strain MPS1, active compounds read low
[10] = S. cerevisiae deletion strains, locus YDL108W, strain KIN28, active compounds read low
[11] = S. cerevisiae deletion strains, locus YDL132W, strain cdc53, active compounds read low
[12] = S. cerevisiae deletion strains, locus YDL214C, strain PRR2, active compounds read low
[13] = S. cerevisiae deletion strains, locus YDR052C, strain DBF4, active compounds read low
[14] = S. cerevisiae deletion strains, locus YDR054C, strain cdc34, active compounds read low
[15] = S. cerevisiae deletion strains, locus YDR226W, strain ADK1, active compounds read low
[16] = S. cerevisiae deletion strains, locus YDR477W, strain SNF1, active compounds read low
[17] = S. cerevisiae deletion strains, locus YER123W, strain YCK3, active compounds read low
[18] = S. cerevisiae deletion strains, locus YER133W, strain GLC7, active compounds read low
[19] = S. cerevisiae deletion strains, locus YFL009W, strain cdc4, active compounds read low
[20] = S. cerevisiae deletion strains, locus YFL029C, strain CAK1, active compounds read low
[21] = S. cerevisiae deletion strains, locus YFR003C, strain YPI1, active compounds read low
[22] = S. cerevisiae deletion strains, locus YFR019W, strain FAB1, active compounds read low
[23] = S. cerevisiae deletion strains, locus YFR028C, strain CDC14, active compounds read low
[24] = S. cerevisiae deletion strains, locus YGR040W, strain KSS1, active compounds read low
[25] = S. cerevisiae deletion strains, locus YGR052W, strain FMP48, active compounds read low
[26] = S. cerevisiae deletion strains, locus YGR092W, strain DBF2, active compounds read low
[27] = S. cerevisiae deletion strains, locus YHR079C, strain IRE1, active compounds read low
[28] = S. cerevisiae deletion strains, locus YHR082C, strain KSP1, active compounds read low
[29] = S. cerevisiae deletion strains, locus YHR205W, strain SCH9, active compounds read low
[30] = S. cerevisiae deletion strains, locus YIL147C, strain SLN1, active compounds read low
[31] = S. cerevisiae deletion strains, locus YJL095W, strain BCK1, active compounds read low
[32] = S. cerevisiae deletion strains, locus YJL128C, strain PBS2, active compounds read low
[33] = S. cerevisiae deletion strains, locus YJL157C, strain FAR1, active compounds read low
[34] = S. cerevisiae deletion strains, locus YJR016C, strain ILV3, active compounds read low
[35] = S. cerevisiae deletion strains, locus YJR066W, strain TOR1 (second series), active compounds read low
[36] = S. cerevisiae deletion strains, locus YJR066W, strain TOR1, active compounds read low
[37] = S. cerevisiae deletion strains, locus YKL048C, strain ELM1, active compounds read low
[38] = S. cerevisiae deletion strains, locus YKL067W, strain YNK1, active compounds read low
[39] = S. cerevisiae deletion strains, locus YKL101W, strain HSL1, active compounds read low
[40] = S. cerevisiae deletion strains, locus YKL193C, strain SDS22, active compounds read low
[41] = S. cerevisiae deletion strains, locus YKL203C, strain TOR2, active compounds read low
[42] = S. cerevisiae deletion strains, locus YLR113W, strain HOG1, active compounds read low
[43] = S. cerevisiae deletion strains, locus YLR133W, strain CKI1, active compounds read low
[44] = S. cerevisiae deletion strains, locus YLR403W, strain SFP1, active compounds read low
[45] = S. cerevisiae deletion strains, locus YML070W, strain DAK1, active compounds read low
[46] = S. cerevisiae deletion strains, locus YMR001C, strain CDC5, active compounds read low
[47] = S. cerevisiae deletion strains, locus YMR205C, strain PFK2 (second series), active compounds read low
[48] = S. cerevisiae deletion strains, locus YMR277W, strain FCP1, active compounds read low
[49] = S. cerevisiae deletion strains, locus YNL006W, strain LST8, active compounds read low
[50] = S. cerevisiae deletion strains, locus YNL020C, strain ARK1, active compounds read low
[51] = S. cerevisiae deletion strains, locus YNL161W, strain CBK1, active compounds read low
[52] = S. cerevisiae deletion strains, locus YNL183C, strain NPR1, active compounds read low
[53] = S. cerevisiae deletion strains, locus YNL207W, strain RIO2, active compounds read low
[54] = S. cerevisiae deletion strains, locus YNL222W, strain SSU72, active compounds read low
[55] = S. cerevisiae deletion strains, locus YNL307C, strain MCK1 (second series), active compounds read low
[56] = S. cerevisiae deletion strains, locus YOL078W, strain AVO1, active compounds read low
[57] = S. cerevisiae deletion strains, locus YOL136C, strain PFK27, active compounds read low
[58] = S. cerevisiae deletion strains, locus YOR061W, strain CKA2, active compounds read low
[59] = S. cerevisiae deletion strains, locus YOR119C, strain RIO1, active compounds read low
[60] = S. cerevisiae deletion strains, locus YOR231W, strain MKK1, active compounds read low
[61] = S. cerevisiae deletion strains, locus YOR329C, strain SCD5, active compounds read low
[62] = S. cerevisiae deletion strains, locus YPL031C, strain PHO85, active compounds read low
[63] = S. cerevisiae deletion strains, locus YPL153C, strain RAD53, active compounds read low
[64] = S. cerevisiae deletion strains, locus YPL204W, strain HRR25, active compounds read low
[65] = S. cerevisiae deletion strains, locus YPL209C, strain IPL1, active compounds read low
[66] = S. cerevisiae deletion strains, locus YPL256C, strain CLN2, active compounds read low
[67] = S. cerevisiae deletion strains, locus YPR025C, strain CCL1, active compounds read low
[68] = S. cerevisiae deletion strains, locus YPR106W, strain ISR1, active compounds read low
[69] = S. cerevisiae deletion strains, locus YPR111W, strain DBF20, active compounds read low
[70] = S. cerevisiae deletion strains, strain NNK1, active compounds read low
[71] = S. cerevisiae deletion strains, strain TSCII, active compounds read low

Measured: normalized growth

Cc1cccc(NC(=S)NC2CC3C=CC2C3)c1 (stereo not drawn)
active: S. cerevisiae deletion strains, locus YDL134C, strain PPH21, active compounds read low 0.904 | S. cerevisiae deletion strains, locus YEL061C, strain CIN8, active compounds read low 0.905 | S. cerevisiae deletion strains, locus YLR039C, strain RIC1, active compounds read low 0.685 | S. cerevisiae deletion strains, locus YLR085C, strain ARP6, active compounds read low 0.435 | S. cerevisiae deletion strains, locus YOL006C, strain TOP1, active compounds read low 0.182
inactive: S. cerevisiae deletion strains, locus YAL013W, strain DEP1, active compounds read low 0.939 | S. cerevisiae deletion strains, locus YBR229C, strain ROT2, active compounds read low 0.998 | S. cerevisiae deletion strains, locus YCL061C, strain MRC1, active compounds read low 0.979 | [1] 0.985 | S. cerevisiae deletion strains, locus YDR150W, strain NUM1, active compounds read low 1.01 | S. cerevisiae deletion strains, locus YGR078C, strain PAC10, active compounds read low 0.978 | S. cerevisiae deletion strains, locus YGR229C, strain SMI1, active compounds read low 0.987 | [2] 0.91 | S. cerevisiae deletion strains, locus YHR087W, strain rtc3, active compounds read low 1.02 | S. cerevisiae deletion strains, locus YJR043C, strain POL32, active compounds read low 0.926 | S. cerevisiae deletion strains, locus YJR075W, strain HOC1, active compounds read low 0.994 | S. cerevisiae deletion strains, locus YLR058C, strain SHM2 (second series), active compounds read low 0.993 | S. cerevisiae deletion strains, locus YLR262C, strain YPT6, active compounds read low 0.825 | S. cerevisiae deletion strains, locus YML094W, strain GIM5, active compounds read low 0.882 | S. cerevisiae deletion strains, locus YMR219W, strain ESC1, active compounds read low 0.984 | S. cerevisiae deletion strains, locus YMR263W, strain SAP30, active compounds read low 0.949 | S. cerevisiae deletion strains, locus YMR307W, strain GAS1, active compounds read low 0.688 | S. cerevisiae deletion strains, locus YNL128W, strain TEP1, active compounds read low 0.977 | S. cerevisiae deletion strains, locus YNL153C, strain GIM3, active compounds read low 0.98 | S. cerevisiae deletion strains, locus YNL298W, strain CLA4 (second series), active compounds read low 0.85 | S. cerevisiae deletion strains, locus YNL322C, strain KRE1, active compounds read low 0.993 | S. cerevisiae deletion strains, locus YNR030W, strain Alg12, active compounds read low 0.897 | S. cerevisiae deletion strains, locus YPL055C, strain LGE1, active compounds read low 0.913 | S. cerevisiae deletion strains, locus YPL241C, strain CIN2, active compounds read low 0.91 | S. cerevisiae deletion strains, locus YPR135W, strain CTF4, active compounds read low 0.814 | S. cerevisiae strains, strain wild type, active compounds read low 0.927

S=C(NNC(=S)NC1CC2C=CC1C2)Nc1ccc(Br)c(Cl)c1 (stereo not drawn)
inactive: [3] 0.981 | [4] 0.987 | [5] 0.986 | [6] 0.976 | [7] 0.984 | [8] 0.986 | [9] 0.979 | [1] 0.989 | [10] 0.989 | [11] 0.987 | [12] 0.948 | [13] 0.994 | [14] 0.976 | [15] 0.982 | [16] 0.932 | [17] 0.931 | [18] 0.922 | [19] 0.98 | [20] 0.982 | [21] 0.985 | [22] 0.993 | [23] 0.986 | [24] 0.939 | [25] 0.954 | [26] 0.922 | [2] 0.889 | [27] 0.954 | [28] 1.03 | [29] 0.972 | [30] 0.983 | [31] 0.927 | [32] 0.943 | [33] 0.927 | [34] 0.984 | [35] 0.972 | [36] 1.05 | [37] 0.982 | [38] 0.94 | [39] 0.961 | [40] 0.975 | [41] 0.994 | [42] 0.896 | [43] 0.959 | [44] 0.939 | [45] 0.942 | [46] 0.984 | [47] 0.957 | [48] 0.983 | [49] 0.984 | [50] 0.952 | [51] 0.982 | [52] 1.04 | [53] 0.977 | [54] 0.991 | [55] 0.956 | [56] 0.984 | [57] 0.964 | [58] 0.947 | [59] 0.994 | [60] 0.963 | [61] 0.993 | [62] 0.928 | [63] 0.932 | [64] 0.939 | [65] 0.986 | [66] 0.987 | [67] 0.987 | [68] 0.981 | [69] 0.983 | [70] 0.983 | [71] 0.985

COc1cccc(NC(=S)NC2CC(C)CC(C)(C)C2)c1 (stereo not drawn)
inactive: [3] 0.986 | [4] 0.986 | [5] 0.973 | [6] 0.985 | [7] 0.978 | [8] 0.984 | [9] 0.99 | [1] 0.975 | [10] 0.989 | [11] 0.984 | [12] 0.986 | [13] 0.99 | [14] 0.967 | [15] 0.972 | [16] 0.98 | [17] 0.962 | [18] 0.962 | [19] 0.98 | [20] 0.99 | [21] 0.984 | [22] 1.02 | [23] 0.966 | [24] 0.979 | [25] 1.02 | [26] 0.895 | [2] 0.927 | [27] 0.922 | [28] 1.08 | [29] 0.995 | [30] 0.981 | [31] 0.929 | [32] 0.954 | [33] 0.976 | [34] 0.986 | [35] 0.979 | [36] 1.07 | [37] 0.989 | [38] 0.983 | [39] 0.996 | [40] 0.981 | [41] 1.03 | [42] 0.957 | [43] 0.979 | [44] 0.938 | [45] 0.978 | [46] 0.984 | [47] 1 | [48] 0.988 | [49] 0.984 | [50] 0.974 | [51] 0.971 | [52] 1.07 | [53] 0.967 | [54] 1 | [55] 0.977 | [56] 0.985 | [57] 0.964 | [58] 0.986 | [59] 1.04 | [60] 1.05 | [61] 0.984 | [62] 0.973 | [63] 0.964 | [64] 0.949 | [65] 0.99 | [66] 0.984 | [67] 0.988 | [68] 0.994 | [69] 0.991 | [70] 0.982 | [71] 0.976
